These results are taken from PubChem BioAssay AID588726 (The Scripps Research Institute Molecular Screening Center, 2011).

Out of some 360,000 compounds screened, about 8,200 (2.3%) were called active. The sample holds actives, similar compounds and a random draw of the others, so the mix is not that of the screen. Values without a mark were called inactive. No stated cut-off is given here; in the data, active means inhibition above about 27%; inactive means the rest.

For the test, the target named is Fructose-bisphosphate aldolase (Mycobacterium tuberculosis (strain ATCC 25618 / H37Rv)) (UniProt P9WQA3). Description: Mtb FBA enzyme inhibitors, primary screen, biochemical, fluorescence, strain H37Rv (AID 588726).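 Further: 0% = vehicle and 100% = reference inhibitor.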 The note with it: purified M. tuberculosis FBA, fluorescence read-out, at 1 µM, active compounds read high.
Chain of Fructose-bisphosphate aldolase (Mycobacterium tuberculosis (strain ATCC 25618 / H37Rv)) (P9WQA3 whole entry, looked up): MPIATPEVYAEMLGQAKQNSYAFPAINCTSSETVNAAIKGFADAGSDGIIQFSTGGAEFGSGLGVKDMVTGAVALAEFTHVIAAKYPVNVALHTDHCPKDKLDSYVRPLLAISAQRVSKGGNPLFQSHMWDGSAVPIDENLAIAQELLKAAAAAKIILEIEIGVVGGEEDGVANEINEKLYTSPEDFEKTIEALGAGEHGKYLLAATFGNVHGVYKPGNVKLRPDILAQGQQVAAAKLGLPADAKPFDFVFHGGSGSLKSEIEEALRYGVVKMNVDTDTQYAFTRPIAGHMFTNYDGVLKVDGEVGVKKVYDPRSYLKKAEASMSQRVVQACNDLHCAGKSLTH
In the case of `CCN(CC)S(=O)(=O)c1ccc(N2CC(C(=O)NCc3cccnc3)CC2=O)cc1` (configuration not stated), the inhibition is 1.11%.

Regarding `Cn1c(=O)c(Sc2ccc(Cl)cc2)c(O)c2ccccc21`, the inhibition was 2%.

For the compound `COc1ccc(-c2csc3ncnc(Oc4ccc5c(C)cc(=O)oc5c4)c23)cc1`, the inhibition was 2.35%. The figure for `CC1CN(/C=C/C(=O)C(F)(F)F)CC(C)O1` (configuration not stated) is -2.87%. The figure for `CCc1nc2c(OCCOc3ccccc3)cccn2c1N(C)C(=O)c1ccc(OC)cc1` is 1.06%. The figure for `Nc1ccc2nn(-c3ccc(Cl)cc3)nc2c1` is 52.9% (active); for `COC(=O)NNC(=O)C1CCC(C)CC1` (configuration not stated) it is 1.9%; for `N#CC1(Nc2ccc3c4c(cccc24)CC3)CCCCC1` it is 48% (active).

On to `O=C1CC(c2cccc(Br)c2)C2=C(CCCC2=O)N1` (configuration not stated), for which the inhibition was 11.8%. For `CCCCNC(=O)c1ccc(-n2c(=S)[nH]c3ccccc3c2=O)cc1` the value was -2.52%; for `CN1c2ccc(C=O)c3c(C=O)ccc(c23)N(C)C1(C)C`, 62.1% (active); for `CN(CCOc1ccccc1)Cc1nc2cc(Cl)ccc2c(=O)[nH]1`, 7.42%. With `CCOC(=O)C1=C(N)N(c2ccc(C)cc2)C2=C(C(=O)CCC2)C1c1cccs1` (configuration not stated), the inhibition is -1.49%.

For the compound `Cc1cccc(C)c1NC(=O)c1ccc(CN2CCc3ccccc3C2)cc1`, the inhibition is 1.47%. For `CCOC(=O)CSc1nc(N2CCOCC2)c2c(c1C#N)CC(C(C)C)OC2` (configuration not stated) the value was 0.67%. Consider `COC(=O)c1cc(CNC(=O)CC(C)c2ccccc2)ccc1OC` (configuration not stated), for which the inhibition was -0.38%. With `Oc1ccc(C2Nc3cccc4cccc(c34)N2)cc1`, the inhibition is -2.34%. The figure for `C#Cc1cc(N2CCN(C(=O)c3ccoc3)CC2)n2nc(-c3cccc(Cl)c3)cc2n1` is 51.1% (active).

Turning to `CCCS(=O)(=O)Nc1ccc(-c2cn3c(n2)SCC3)cc1`, the inhibition was 0.71%.

As to `CN(C(=O)c1cccc(NC(=O)Cc2ccc(NC(=O)C3CCCN(C(=O)C4CC4)C3)cc2)c1)C1CC1` (configuration not stated), the inhibition was 0.61%.

Turning to `CCc1nc(N2CCN(C(C)=O)CC2)c2c3c(sc2n1)CCCC3`, the inhibition was -1.16%. The figure for `COCc1cc(=O)n2[nH]c(C)c(-c3ccccc3)c2n1` is 102% (active); for `CCCCN(CCCC)CCC(O)c1cc2c(Cl)cc(Cl)cc2c2cc(C(F)(F)F)ccc12` (configuration not stated) it is -0.59%; for `COc1ccc(OC)c2[nH]c(=O)c(CCNC(=O)C(=O)c3c[nH]c4ccccc34)cc12` it is -5.42%. Turning to `Cc1ccc(CCn2c3c(c4ccccc42)CN(C)CC3)cn1`, the inhibition was 4.44%. Turning to `COc1cccc(C(=O)OCc2cc(=O)oc3c(C)c(C)ccc23)c1OC`, the inhibition was 2.59%.

For the compound `Cc1ccc(Cn2c(C)c3cnn(CC(=O)NCCN4CCOCC4)c(=O)c3c2C)cc1`, the inhibition was -0.73%. The figure for `Cc1ccc(S(=O)(=O)N2CCN(C(=O)c3ccccc3-c3nc4ccccc4s3)CC2)c(C)c1` is 1.65%. For `COc1ccc(Nc2oc(-c3ccccc3Cl)nc2C#N)cc1` the value was 14.5%; for `CC1(C)CC(=O)c2c(n(S(=O)(=O)c3ccccc3)c3ccc(NS(=O)(=O)c4ccccc4)cc23)C1`, -1.63%. For `O=C1C2C3C=CC(C3)C2C(=O)N1c1ncc([N+](=O)[O-])s1` (configuration not stated) the value was 0.42%; for `Cc1ccc(CCNC(=O)c2ccc3nc4ccccc4c(=O)n3c2)cc1`, 12.9%.

With `CCC(C)(C)n1nnnc1CN1CCN(c2nc3ccc(C)cc3cc2C#N)CC1`, the inhibition was 3.89%. The figure for `Cc1nn(C)c(Oc2ccccc2)c1CCNS(=O)(=O)c1ccc(F)cc1` is 28.7% (active); for `O=c1c2[nH]c3ccc(Cl)cc3c2ncn1Cc1ccccn1` it is -2.42%. The figure for `CC(=O)Nc1ccc(S(=O)(=O)Nc2cc(C)cn(Cc3ccc(C)cc3)c2=O)cc1` is -0.45%.

Turning to `Cn1nc(N)c2ncc(C(Cl)(Cl)Cl)nc21`, the inhibition is -3.83%. The figure for `COC(=O)c1c(C)oc2ccc(N(C(=O)Oc3ccccc3)S(=O)(=O)c3ccccc3)cc12` is -6.44%; for `CC(=O)N1N=C(c2ccncc2)OC1(Cc1ccccc1)Cc1ccccc1` it is 46.8% (active); for `O=C(NCCN1CCOCC1)c1ccc2c(c1)N(Cc1ccc(Cl)cc1)CCS2` it is 32.2% (active). For `c1ccc(-c2cc(N3CCCCC3)c3ccccc3n2)cc1` the value was 0.14%.

`Cc1nnc(NC(=O)CSc2nccn2-c2cccc(C)c2C)s1`: the inhibition was 1.13%. For the compound `C#CCCOC(=O)N1C2=NC(C(=O)OC)=C(C(=O)OC)[C@@H]3N(C)c4ccc(OC)cc4[C@]23C[C@H]1C(=O)OC`, the inhibition was 5.83%.

As for `CCCCCN(C(=O)NC(=O)Nc1ccccc1OC)S(C)(=O)=O`, the inhibition was -0.28%. The figure for `CC(=O)Nc1ccc(S(=O)(=O)Nc2ccc(-c3ccc4nnc(C)n4n3)cc2)cc1` is -1.85%; for `Cn1c(-c2ccc(C(=O)c3ccccc3)s2)nc2ccccc21` it is 1.32%; for `COc1cccc(NS(=O)(=O)c2ccc(-c3coc(C)n3)cc2)c1` it is -2.5%. As to `CSc1nnc(-c2ccncc2)n1CCCN1CCCC1=O`, the inhibition was 0.93%. As for `Cc1nccn1-c1ccc(NC(=O)[C@H]2O[C@@H](n3cnc4c(N)ncnc43)[C@H](O)[C@@H]2O)cc1`, the inhibition is 0.84%. In the case of `C#CCNC(=O)C1=C[C@@H](c2ccccc2)[C@H](CCCO)[C@@H](OCC)O1`, the inhibition is 0.54%.

`CCOC(=O)[C@H]1[C@H]2COc3cc(OC)ccc3[C@@H]2N2C(=O)CN(Cc3ccc(Cl)cc3)C(=O)[C@@]12C`: the inhibition is -3.3%.

Consider `NC(=O)CSc1nnc(-c2cccc(S(=O)(=O)N3CCOCC3)c2)o1`, for which the inhibition is -1.59%. The figure for `O=C(CCCN1C(=O)CSc2ncccc21)N1CCN(c2cccc(C(F)(F)F)c2)CC1` is 3.32%; for `O=[N+]([O-])c1ncc(Br)cc1Nc1ccccc1` it is -5.84%. The figure for `COc1ccc(-c2cc(C(=O)NCCCN3CCOCC3)no2)cc1` is 3.9%; for `O=C(CCc1ccccc1)Nc1cccc(-c2nnc(-c3ccco3)o2)c1` it is 26.9% (active); for `COC(=O)[C@@H]1C[C@@]2(O)[C@@H](O)[C@@H](O)[C@@H](O)C[C@H]2N1Cc1ccc(C)s1` it is -1.21%.

As to `N#C/C(=C/c1ccc(N2CCCCC2)o1)C(=O)NCCc1c[nH]c2ccccc12`, the inhibition was -32.6%. For `O=C(Nc1cccc(F)c1)[C@@H]1CCCN1` the value was 4.68%; for `CN(c1ccc2nc3ccccc3c(=O)n2n1)C1CCCCC1`, 1.09%. The figure for `C[C@@H]1CN([C@@H](C)CO)C(=O)c2c(c3ccccc3n2C)-c2ccccc2CO[C@H]1CN(C)C(=O)C1CC1` is 2.36%; for `CC(Nc1nc(N2CCOCC2)nc2ccccc12)c1ccccc1` (configuration not stated) it is 50.4% (active).

By inhibition is commonly meant the change of the read-out against control, counted positive when it falls.
